Source: PubChem BioAssay (National Center for Advancing Translational Sciences (NCATS))
An excerpt weighted towards active compounds, which were near 12% of everything screened.
HP1b binding inh = HTS for Inhibitors of HP1-beta Chromodomain Interactions with Methylated Histone Tails; Chromobox protein homolog 1 (Homo sapiens), P83916; Potency, µM (top dose mostly 114 µM), without a hit: at the top dose activity change, negative = inhibition, most hits filed as inhibitors; AlphaScreen HP1-beta / biotin-H3K9me3 peptide binding; AID 540317, 2011; 0.56% of 390,000 active; also: nearly all actives have a fitted effect of over 70% in size
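AlphaScreen: HP1-beta (50 nM) preformed 30 min with biotin-H3(1-18)K9me3 peptide (50 nM) in PBS pH 7.4, 0.01% Tween-20. Compound added for 30 min at RT, then streptavidin donor/nickel chelate acceptor beads (10 ug/mL) for 30 min.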
Sfp inh = qHTS Assay for Inhibitors of Bacillus subtilis Sfp phosphopantetheinyl transferase (PPTase). 4'-phosphopantetheinyl transferase ffp (Bacillus subtilis), Q9F4F7. Biochemical Sfp PPTase activity, qHTS. Potency, µM, for the others: largest response in the series, negative = inhibition, hits mostly inhibitors. 3.5% of 310,000 active. AID 1490, 2009;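 also: the enzyme is Sfp with the accession as filed and its product quenches rhodamine fluorescence; 0% = enzyme reaction without inhibitor and -100% = no enzyme wells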
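Step 1, compound plus 15 nM Sfp-PPTase, 15 min, room temperature. Step 2, add rhodamine-CoA (5 uM) and BHQ-2-YbbR (12.5 uM). Step 3, read 525/598 nm fluorescence at 0 and 30 min.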
BAZ2B inh = qHTS Assay for Inhibitors of BAZ2B; Bromodomain adjacent to zinc finger domain protein 2B (Homo sapiens), Q9UIF8; Potency, µM (top dose mostly 114 µM), for the others: at the highest dose activity change, negative = inhibition, most hits filed as inhibitors; AlphaScreen BAZ2B-H3K14Ac peptide displacement; 4.4% of 360,000 active; AID 504333, 2011; also: % is scaled to controls: 0 for no effect and ±100 for the full control effect; nearly all actives have a fitted effect of over 60% in size
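AlphaScreen displacement of biotin-H3(5-23)K14Ac peptide (50 nM final) from BAZ2B (50 nM final) in PBS pH 7.4, 0.01% Tween-20; complex preformed 30 min RT, then compounds (top 110 uM) 30 min RT, beads 20 min dark.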
G9a block = qHTS Assay for Inhibitors of Histone Lysine Methyltransferase G9a. Histone-lysine N-methyltransferase EHMT2 (Homo sapiens), Q96KQ7. G9a H3K9 monomethylation, AlphaScreen, 2 h. Potency, µM (top dose mostly 102 µM), without a hit: top-dose activity, negative = inhibition, most hits filed as inhibitors. 8.8% of 350,000 active. AID 504332, 2011; also: % is scaled to controls: 0 for no effect and ±100 for the full control effect; nearly all actives have a fitted effect of over 75% in size
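G9a (20 nM) preincubated 15 min RT with compounds, then 500 nM biotinylated H3K9 peptide and 20 uM SAM added; 2 h RT reaction. Monomethyl-H3K9 product detected by AlphaScreen with anti-H3K9me1 antibody, streptavidin donor and anti-rabbit IgG acceptor beads.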
L3MBTL1 inh = qHTS Assay for the Inhibitors of L3MBTL1; 0.66% of 230,000 active; AlphaScreen L3MBTL1–H3K9me1 peptide binding; Potency, µM (doses to about 57.1 µM), for inactives: at the top dose activity, negative = inhibition, actives largely listed as inhibitors; Lethal(3)malignant brain tumor-like protein 1 (Homo sapiens), Q9Y468; also: % is scaled to controls: 0 for no effect and ±100 for the full control effect; nearly all actives have a fitted effect of over 60% in size
Target sequence (Q9Y468 whole entry, looked up): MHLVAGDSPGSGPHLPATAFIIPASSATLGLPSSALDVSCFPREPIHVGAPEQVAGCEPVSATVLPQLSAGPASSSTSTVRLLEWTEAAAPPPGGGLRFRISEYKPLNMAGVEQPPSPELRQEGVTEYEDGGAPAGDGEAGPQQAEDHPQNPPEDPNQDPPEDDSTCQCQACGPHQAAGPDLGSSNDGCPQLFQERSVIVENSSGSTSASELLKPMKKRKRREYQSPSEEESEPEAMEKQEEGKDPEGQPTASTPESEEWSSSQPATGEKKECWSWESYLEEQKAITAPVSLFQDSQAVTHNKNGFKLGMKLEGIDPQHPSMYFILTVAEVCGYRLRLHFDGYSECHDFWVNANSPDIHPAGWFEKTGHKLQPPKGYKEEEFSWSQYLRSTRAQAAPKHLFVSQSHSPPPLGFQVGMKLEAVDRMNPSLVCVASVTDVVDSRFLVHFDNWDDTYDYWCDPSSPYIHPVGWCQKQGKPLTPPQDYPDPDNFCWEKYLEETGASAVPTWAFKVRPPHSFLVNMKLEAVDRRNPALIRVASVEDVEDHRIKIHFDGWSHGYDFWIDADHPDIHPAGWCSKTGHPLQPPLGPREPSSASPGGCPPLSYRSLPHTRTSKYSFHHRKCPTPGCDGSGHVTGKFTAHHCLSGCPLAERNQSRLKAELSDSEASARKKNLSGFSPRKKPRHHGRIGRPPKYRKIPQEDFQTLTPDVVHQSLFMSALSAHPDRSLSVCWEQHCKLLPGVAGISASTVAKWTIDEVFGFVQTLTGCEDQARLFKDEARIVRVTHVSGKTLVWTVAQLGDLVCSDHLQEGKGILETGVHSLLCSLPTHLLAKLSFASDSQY
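Displacement of a biotinylated histone H3(1-15) peptide monomethylated at Lys9 (75 nM) from L3MBTL1 (50 nM) was measured by AlphaScreen after a 30 min room-temperature compound incubation; cefsulodin titration served as intraplate control.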
JMJD2A Tudor inh = qHTS Assay for Inhibitors of JMJD2A-Tudor Domain; Lysine-specific demethylase 4A (Homo sapiens), O75164; AlphaScreen JMJD2A-Tudor / H3K4me3 peptide binding; Potency, µM (series often up to 114 µM), for the others: at the top dose activity change, negative = inhibition, usual class: inhibitors; 4.4% of 390,000 active; AID 504339, 2011; also: % is scaled to controls: 0 for no effect and ±100 for the full control effect; nearly all actives have a fitted effect of over 50% in size
* = called active by the depositor; ? = inconclusive; . = no result given; [ ] = remark or other dose. Calls follow the shape of the dose curve; as a rule, active = well fitted curve in the direction sought with a large enough effect; inconclusive = small, poorly fitted or top-dose-only effect, or another doubt; inactive = no such curve, though single readings can be large; an effect the other way counts as inactive or inconclusive. Potency is read from the fitted curve at half-maximal effect.

SMILES	HP1b binding inh	Sfp inh	BAZ2B inh	G9a block	L3MBTL1 inh	JMJD2A Tudor inh
Cc1cc(C)c(Cn2c3ccccc3c3cnn(CC(=O)NCCc4ccccc4)c(=O)c32)c(C)c1	57%	.	-3%	28%[59 µM]	.	9%
CCOc1cc(C(=O)NCCc2sc(-c3ccc(F)cc3)nc2C)cc(OCC)c1OCC	5%[57 µM]	.	-9%	20%[59 µM]	.	-23%
COc1ccc(N(C(=O)c2ccncc2)S(=O)(=O)c2cccc([N+](=O)[O-])c2)cc1	28%	7%	-36%	79µM*	.	?
CN(C(=O)CSc1nc2cc(Cl)ccc2c(=O)n1Cc1ccco1)C1CCS(=O)(=O)C1 (stereo not drawn)	24%	-13%	?	-12%	?	-23%
COc1cc(/C=C/CN2CCC(CO)(CC3CCCCO3)CC2)ccc1O (stereo not drawn)	2%	13%	-24%	56µM*	-11%	-16%
COc1cccc(OCCCCCN2CCOCC2)c1	10%	2%	-3%	-100%	-6%	-14%
COc1cc(/C=C2\CC/C(=C\c3cc(OC)c(O)c(OC)c3)C2=O)cc(OC)c1O	?	45µM*	50µM*	2.5µM*	28µM*	45µM*
COc1ccc(-n2cc(CN(C)CCO)c(-c3cccc(F)c3)n2)cc1	23%	10%	-19%	10%	-7%	-15%
CCC(c1ccc(O)c(O)c1)C(CC)c1ccc(O)c(O)c1 (stereo not drawn)	?	.	.	.	.	79µM*
O=C(O)c1ccccc1C(=O)Nc1cc(C(F)(F)F)ccc1N1CCCC1	?	-1%	-32%	-8%	.	?
CCOC(=O)Cc1ccc(NC(=O)NCc2c(-n3cccc3)sc3c2CCCC3)cc1	47%	.	-18%	-40%[59 µM]	.	-18%
Cc1cccc(OCc2nnc(SCCC(=O)O)n2-c2ccccc2)c1	40%	50µM*	79µM*	-47%[0.501 µM]	-1%[2.29 µM]	-5%
CC1(C)CC(=O)c2c(-c3cccs3)n[nH]c2C1	25%	-3%	-4%	-30%[59 µM]	.	18%
Cc1cc(C)c(S(=O)(=O)NCC23C=CC(O2)C2C(=O)N(c4ccccc4)C(=O)C23)c(C)c1 (stereo not drawn)	?	28µM*	?	-15%[0.501 µM]	1%	50µM*
O=C(NCCc1ccccc1)c1cnc2ccccc2n1	19%	3%	10%	25%	.	-19%
CCC(=O)N1CCc2cc(Br)cc(S(=O)(=O)CCC(=O)N(C)c3cccc(C)c3)c21	?	.	45µM*	-3%[12.7 µM]	28µM*	50µM*
CCOC(=O)Cc1csc(NC(=O)/C=C/c2ccc(Br)o2)n1	21%	?	-33%	50µM*	.	-11%
CNC(=O)CN(C1CCCCC1)S(=O)(=O)c1ccc(OC)c(Cl)c1	9%	5%	4%	50µM*	-14%	-6%
Cc1nc2c(c(C)nn2C(C)(C)C)c(C)c1CCC(=O)Nc1ccc(Br)cc1Br	46%	.	-16%	-5%[59 µM]	.	-1%
Cc1ccc(NC(=O)N2CC3CCCN3c3ccccc32)cc1Cl (stereo not drawn)	?	.	28µM*	8.9µM*	.	40µM*
Nc1c2c(nc3ccc(Br)cc13)N(c1ccccc1)CC2	50µM*	18µM*	40µM*	?	.	10µM*
c1cncc(-c2cc(-n3ccnc3)ncn2)c1	.	79µM*	.	-39%[0.501 µM]	.	.
COC(C1CCCCC1)C(C)C(OCc1cccc(Br)c1)C(C)CO (stereo not drawn)	.	-1%	.	.	.	.
Cc1cccc(OCCSc2nc(N)cc(N)n2)c1	-10%	45µM*	?	.	-2%	-12%[11.4 µM]
NS(=O)(=O)c1ccc(CCNC(=O)c2ccc[nH]c2=S)cc1	?	56µM*	-18%	1.4µM*	.	2.2µM*
SMILES	HP1b binding inh	Sfp inh	BAZ2B inh	G9a block	L3MBTL1 inh	JMJD2A Tudor inh
COc1cccc(NC(=O)CN2C(=O)NC3(CCCc4ccccc43)C2=O)c1 (stereo not drawn)	39%	.	-4%	10µM*	1%	-1%
O/N=C\c1ccc(-c2ccccc2)o1	21%	-5%	-4%	1%	5%	-1%
COc1ccc(Cl)cc1-n1cc(-c2ccccc2)nc1SCC(=O)Nc1ccc(C)cc1	2%	.	?	?	.	?
COc1ccc(-c2nc3cccc(C)n3c2NCc2ccco2)cc1OC	-16%	-1%	50µM*	45µM*	-4%	?
CC(=O)c1ccc(N2CCN(C(=O)C3CCC3)CC2)cc1	12%	89µM*	-5%	?	-17%[11.4 µM]	-23%
CN1CCN(c2ccc(NC(=O)c3ccc4c(c3)OCCO4)cc2)CC1	6%	21%	-16%	45µM*	-11%	-18%
C=CCNC(=S)Nc1cccc2ccccc12	17%	79µM*	-18%	45µM*	-1%	-9%
Nc1ccccc1NC1CCCCC1	?	-19%	32µM*	50µM*	.	56µM*
CN1C(=O)C(O)(CC(=O)c2ccccc2O)c2cc(Br)ccc21 (stereo not drawn)	44%	1%	?	24%[59 µM]	-1%	-10%
CCn1c(=O)cc(SCC(=O)N2CCN(C3CCCCC3)CC2)c2ccccc21	24%	6%	2%	-6%[59 µM]	-3%	-11%
Cc1cc(N2CCOCC2)nc2ccc(NC(=S)N3CCCCC3C)cc12 (stereo not drawn)	-2%	?	.	45µM*	.	?
COc1ccccc1C=NC(CO)C(O)c1ccc([N+](=O)[O-])cc1 (stereo not drawn)	30%	5%	-18%	.	4%	-12%
N#C/C(=C\c1cccc(Cl)c1)C(=O)c1ccccc1	12%	?	-6%	40µM*	-3%	-19%
O=C(COc1ccc(Cl)cc1)NCCc1csc(-c2cccc(F)c2)n1	11%[57 µM]	.	-1%	2%[59 µM]	.	-18%
CCC(C(=O)O)C1OC(C(C)C(O)C(C)C(=O)C(CC)C2OC3(C=CC(O)C4(CCC(C)(C5CCC(O)(CC)C(C)O5)O4)O3)C(C)CC2C)C(C)CC1C (stereo not drawn)	.	15%	.	-6%[12.7 µM]	.	.
Cc1cc(C)c(C#N)c(Cl)n1	15%	6%	1%	-1%[59 µM]	0%	1%
O=C(CSCc1ccco1)N1CCc2ccccc21	18%	13%	-27%	71µM*	.	-24%
